Screens: PubChem BioAssay, National Center for Advancing Translational Sciences (NCATS)
ALDH1A1 block – ALDH1A1 (human) enzyme inhibition | Purified ALDH1A1, NADH fluorescence, propionaldehyde substrate | Potency, µM (series often up to 75.3 µM), hits mostly inhibitors | 7.3% of 220,000 active | AID 1030; active means well fitted inhibition curve with a large enough effect, not every such curve was filed as active; inconclusive means small, poorly fitted or top-dose-only effect, or another doubt; inactive means no such curve, though single readings can be large or run the other way
Target sequence (P00352 whole entry, looked up): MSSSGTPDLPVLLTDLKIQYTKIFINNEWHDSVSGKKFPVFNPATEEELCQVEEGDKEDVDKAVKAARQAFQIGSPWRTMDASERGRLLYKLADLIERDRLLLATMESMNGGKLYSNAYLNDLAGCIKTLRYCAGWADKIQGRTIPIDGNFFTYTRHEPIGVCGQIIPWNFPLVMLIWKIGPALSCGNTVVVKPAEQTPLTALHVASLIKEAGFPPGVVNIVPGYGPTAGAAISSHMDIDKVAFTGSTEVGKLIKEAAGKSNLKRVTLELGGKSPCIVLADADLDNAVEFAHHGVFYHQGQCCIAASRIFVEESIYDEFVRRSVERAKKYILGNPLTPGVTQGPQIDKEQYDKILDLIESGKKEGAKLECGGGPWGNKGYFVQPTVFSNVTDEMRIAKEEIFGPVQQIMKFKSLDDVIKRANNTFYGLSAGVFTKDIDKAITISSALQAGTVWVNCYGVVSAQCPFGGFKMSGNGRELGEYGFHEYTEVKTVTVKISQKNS
LMNA splice mod – LMNA splicing modulation | HeLa LMNA splicing GFP/RFP minigene ratio, 48 h | Potency, µM (top dose mostly 46.1 µM), usual class: inhibitors | 0.01% of 200,000 active | AID 1487; active means well fitted inhibition curve with a large enough effect in the signal ratio, with a control signal flat, not every such curve was filed as active; inconclusive means small, poorly fitted or top-dose-only effect, or effect the other way, or a change in a side signal; the % refers to the signal ratio
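S3 HeLa cells stably expressing lamin A-EGFP splicing minigene plus DsRed2, 600 cells/well, 48 h compound exposure at 37C. Laser-scanning cytometry; analysed as GFP (500-530 nm)/RFP (575-640 nm) total intensity ratio; 0.5% DMSO vehicle.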
HPGD block – inhibitors of human 15-hydroxyprostaglandin dehydrogenase (HPGD); P15428; purified HPGD, NADH fluorescence kinetic, PGE2 substrate; Potency, µM, actives largely listed as inhibitors; 4.3% of 150,000 active; active means well fitted inhibition curve with a large enough effect, not every such curve was filed as active; inconclusive means small, poorly fitted or top-dose-only effect, or another doubt; inactive means no such curve, though single readings can be large or run the other way
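20 nM HPGD preincubated 15 min at room temperature with compound in 50 mM Tris-HCl pH 8, 0.01% Tween 20. Started with 1 mM NAD+ and 30 uM prostaglandin E2; NADH fluorescence (360/450 nm) read 5 times over 30-s intervals, last minus first.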
Luc counter – Kinase-Glo luciferase inhibition (counter-screen); Q27757; Kinase-Glo luciferase, ATP luminescence, 8 min; Potency, µM (series often up to 38.3 µM), actives largely listed as inhibitors; 0.28% of 200,000 active; AID 1379; further: nearly all actives have a fitted effect of over 60% in size
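Luminescence was the read-out, taken after 8-minute incubation at ambient temperature. Luciferase turned over luciferin with 10 uM ATP in imidazole pH 7.2 buffer containing KCl, MgCl2, Tween 20 and BSA.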
IMPase Li inh – membrane-permeable IMPase blocker, potentiated with lithium. CHO-M1 cells, IP1 TR-FRET (IP-One), carbachol + lithium. Potency, µM (titrated, usually from 59.4 µM), actives largely listed as inhibitors. 0.35% of 210,000 active. AID 1457;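 further: IP1 builds up when IMPase is blocked and the TR-FRET signal falls; nearly all actives have a fitted effect of over 50% in size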
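CHO-M1, 2000 cells/well, 16–30 h culture; cpd + low Li+, 30 min 37C; lysis with d2-IP1/Eu-anti-IP1 Ab, 10 min RT; TR-FRET 665/620 ratio and 620 channel; AC50 via Hill.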
A number is an active result; n = inactive; u = inconclusive; x = no result shown; [ ] = another dose, or the depositor's remark. This is a sample that favours compounds with a hit; in the whole collection about 9% have one here. Unless noted, the call rests on the fitted dose curve; in most records, active means well fitted curve in the direction sought with a large enough effect; inconclusive means small, poorly fitted or top-dose-only effect, or another doubt; inactive means no such curve, though single readings can be large; an effect the other way counts as inactive or inconclusive.

SMILES | ALDH1A1 block | LMNA splice mod | HPGD block | Luc counter | IMPase Li inh
Cc1ccc(C(=O)Nc2nc3ccccc3s2)s1 | u | u | u | 12.6µM | u
CC1CCC/C(=C\Nc2ccc3c(c2)OCO3)C1=O (stereo not given) | 13µM | n | u | n | n
NC1=NC(=O)/C(=C\c2cccnc2)S1 | n | u | x | n | n
Cc1cc(/C=N/NC(N)=S)c(C)n1-c1ccc(Cl)cc1 | 32µM | n | n | n | n
S=c1[nH]nc(COc2ccc(Cl)cc2)o1 | 3.5µM | n | u | n | n
Cc1cccc2sc(NC(=O)[C@H](C)N3C(=O)C4CC=CCC4C3=O)nc12 (stereo not given in full) | 14.1µM | x | x | x | x
Cc1cccc(NC(=O)CN2CCN(CC(=O)Nc3cccc(C)c3)CC2)c1 | 20µM | n | n | n | n
S=P(N1CC1)(N1CC1)N1CC1 | n | u | 10µM | n | n
CC(C(=O)NCCc1ccc(F)cc1)N1CCN(Cc2ccccc2)CC1 (stereo not given) | n | n | x | n | n
CCOc1ccc(S(=O)(=O)Nc2ccc(S(=O)(=O)N3CCCC3)cc2)cc1 | 3.2µM | n | n | n | n
CC(C(=O)NC1CCCC1)N1CCN(Cc2ccccc2)CC1 (stereo not given) | 3.5µM | x | x | n | n
COc1ccc(OCC(=O)Nc2nccs2)cc1 | n | x | x | 10µM | n
O=c1c(-c2ccc(Cl)cc2)nc2cnc(N3CCOCC3)nc2n1CCc1ccccc1 | u | n | x | x | n
C=CCN(CC=C)C(=O)COC(=O)c1ccc(Sc2ncn[nH]2)c([N+](=O)[O-])c1 | n | x | x | n | n
Cc1ccc(C(=O)CSc2nn3c(=O)c(C(C)(C)C)nnc3s2)cc1 | u | n | n | n | u
Nc1nc(SCC(=O)N2CCCc3ccccc32)[nH]c(=O)c1-c1ccccc1 | 22µM | n | n | n | n
O=S(=O)(c1ccccc1)c1nc(-c2ccco2)oc1NCc1ccco1 | n | n | n | n | n
Cc1cccc(-n2c(C)cc(/C=N\NC(=O)c3ccco3)c2C)c1 | u | n | x | n | n
Cc1cc2nc(-c3ccc(SCC(=O)Nc4ccc5c(c4)OCCO5)nc3)[nH]c2cc1C | u | n | u | 11.2µM | u
COc1ccc(C2NC(=O)NC(C)=C2C(=O)Nc2cccc(C)c2C)cc1 (stereo not given) | 2.8µM | n | n | n | n
CCOc1ccc(N=CC2=C(O)CC(C)(C)CC2=O)cc1 | 14.1µM | n | n | n | n
Fc1ccc(-c2cc(-c3nnc4n3CCCCC4)c3ccccc3n2)cc1 | n | n | n | n | n
Nc1nnc(CCC2CCCCC2)s1 | n | n | n | n | n
O=C(CCN1C(=O)S/C(=C\c2ccccc2)C1=O)Nc1ccc(S(=O)(=O)Nc2nccs2)cc1 | u | n | n | n | n
Cc1nc2c(=O)[nH]c(=S)n(C)c2nc1C | 7.08µM | n | 10µM | n | n
SMILES | ALDH1A1 block | LMNA splice mod | HPGD block | Luc counter | IMPase Li inh
c1ccc(-c2noc(CSc3nnnn3-c3ccccc3)n2)cc1 | 11µM | n | n | n | n
Cc1cc(NC(=O)C2CC2)n(-c2nc3ccccc3s2)n1 | u | n | x | n | n
Cc1cc(SCC(=O)c2ccc(Br)cc2)cc(C)[o+]1 | 3.16µM | x | n | n[7.66 µM] | n
O=C(c1ccc2nc(N3CCCCC3)sc2c1)N1CCN(c2ccccn2)CC1 | 28.2µM | n | u | n | n
COc1cccc(CNC(=O)CN2C(=O)CSc3c2c(C)nn3-c2ccccc2)c1 | x | n | x | x | x
O=C(NC(=S)NCCC1=CCCCC1)c1cccnc1 | 14µM | n | x | n | n
CCC/C=C(\CCC)C(NS(=O)(=O)c1cccs1)c1ccc(C(=O)OC)cc1 (stereo not given) | n | x | n | n | n
O=C(CCCn1c(=S)[nH]c2ccccc2c1=O)NCCSCc1ccccc1 | n | x | x | n | n
CC1(C)CC(=O)C(C=Nc2ccc(O)cc2)=C(O)C1 | u | n | n | n | n
O=C(Nc1ccc2ncccc2c1)c1cc(Cl)ccc1Cl | n | x | x | n | n
C=CCn1c(C)cc(C(=O)COC(=O)c2ccc3c(c2)NC(=O)CS3)c1C | u | n | 22µM | n | n
Cc1cc(/C=N/NC(N)=S)c(C)n1-c1ccc(Br)cc1 | 16µM | u | x | n | n
Oc1ccc(/C=N/Nc2ccccc2)cc1 | 20µM | n | x | n | n
Cc1cc(C)c(C(=O)COC(=O)c2cccnc2Cl)c(C)c1 | n | u | x | n | n
O=C(C[n+]1ccc(C(=O)NCc2ccccc2)cc1)c1ccc(OC(F)F)cc1 | u | x | x | x | n
Cc1cccnc1NC(=S)NC(=O)/C=C/c1ccco1 | u | n | n | n | n
O=C(C1CCN(CCCc2ccccc2)CC1)N1CCCCC1 | 14µM | n | n | n | n
O=C(c1ccccc1)N1CCN(c2nc3ccc([N+](=O)[O-])cc3s2)CC1 | 10µM | x | x | n | n
COc1ccc(CCN2CC(C(=O)NC3CCCCC3)CC2=O)cc1OC (stereo not given) | n | x | x | n | n
O=C(OCc1nnc(-c2ccccc2)o1)c1cc(S(=O)(=O)N2CCOCC2)c(Cl)cc1Cl | n | n | 7.94µM | n | n
CCOC(=O)c1ccc(N2CSC3=C(C#N)C(c4cccs4)CC(=O)N3C2)cc1 (stereo not given) | 22µM | n | n | n | n
N=c1c2ccccc2nnn1-c1ccc(C(F)(F)F)cc1 | n | x | x | n | n
CCOC(=O)/C(=N\O)C1=NC(C)(C)Cc2ccccc21 | n | n | n | n | n
CC1CCN(c2ccc(NC(=O)Cc3ccccc3)cc2)CC1 | n | x | x | x | n
CC(C)(C)N1C(=O)c2ccc(C(=O)NCc3ccco3)cc2C1=O | 8.9µM | n | n | n | n
SMILES | ALDH1A1 block | LMNA splice mod | HPGD block | Luc counter | IMPase Li inh
N/C(=N\OC(=O)c1cccs1)c1ccccc1 | n | n | 32µM | 10µM | n
Cc1ccnn1CCSCC(=O)O | n | n | n | n | n
C[C@@H](C(=O)Nc1nc2ccccc2s1)N1C(=O)C2CC=CCC2C1=O (stereo not given in full) | n | x | x | n | n
CC(C)(C)SCCNC(=O)c1ccc(Cl)c([N+](=O)[O-])c1 | u | n | 28µM | n | n
CC(=O)OCC1OC(C#Cc2ccccc2)C=CC1OC(C)=O (stereo not given) | n[13.5 µM] | x | x | x | x
CCCc1[nH]nc2c1C(c1ccccc1OCC)C(C#N)=C(N)O2 (stereo not given) | n | n | n | n | n
Cc1ccccc1NNC(N)=S | 22µM | n | x | n | n
O=C(/C=C/c1ccco1)Nc1ccccc1C(=O)O | n | n | x | u | n
CC1(C)CC(=O)C(C=NCCN2CCNC2=O)=C(O)C1 | 20µM | n | n | n | n
